The source made the active and inactive calls. Calls come from the whole dose curve.

Chain of Polyunsaturated fatty acid lipoxygenase ALOX15 (Homo sapiens) (P16050 whole entry, looked up): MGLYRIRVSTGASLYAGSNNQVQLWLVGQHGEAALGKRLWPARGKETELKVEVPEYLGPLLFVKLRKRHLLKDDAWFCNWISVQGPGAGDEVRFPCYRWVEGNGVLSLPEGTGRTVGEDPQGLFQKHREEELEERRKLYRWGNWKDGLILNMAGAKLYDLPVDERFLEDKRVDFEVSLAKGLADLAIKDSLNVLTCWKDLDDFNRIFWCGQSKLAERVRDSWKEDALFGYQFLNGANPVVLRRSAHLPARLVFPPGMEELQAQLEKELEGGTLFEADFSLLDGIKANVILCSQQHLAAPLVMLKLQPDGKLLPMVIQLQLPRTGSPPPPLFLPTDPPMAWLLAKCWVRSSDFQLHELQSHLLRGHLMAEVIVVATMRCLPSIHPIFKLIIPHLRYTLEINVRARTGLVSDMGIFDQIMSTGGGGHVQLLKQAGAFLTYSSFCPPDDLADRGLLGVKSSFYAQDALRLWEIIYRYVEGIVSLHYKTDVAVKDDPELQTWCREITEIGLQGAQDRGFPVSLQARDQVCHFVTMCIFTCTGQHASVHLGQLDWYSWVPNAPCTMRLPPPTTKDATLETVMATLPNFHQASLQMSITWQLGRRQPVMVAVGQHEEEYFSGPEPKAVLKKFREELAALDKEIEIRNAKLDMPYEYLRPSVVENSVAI

In the assay the target is Polyunsaturated fatty acid lipoxygenase ALOX15 (Homo sapiens) (UniProt P16050). The assay can be described thus: Cuvette-Based Assay fo Inhibitors of 15-hLO-1 (15-human lipoxygenase 1): Series 1 - Round 1. To be noted: purified 15-hLO-1, cuvette UV 234 nm product formation. The text has this:
Assay Provider: Holman, T.R., University of California, Santa Cruz Screening Center PI: Austin, Christopher P. Screening Center: NIH Chemical Genomics Center Human lipoxygenase 15hLO-1 is a member of the closely related lipoxygenase family of enzymes which catalyze the site-specific oxidation of arachidonic acid to various hormone precursor molecules and as such is a candidate for drug development in a variety of disease areas, such as cancer and inflammation. The enzyme activity of 15hLO-1 was determined by a direct measurement of product formation by monitoring the absorbance at 234 nm in a 2 mL cuvette. IC50 values of inhibitors were obtained by measuring the enzymatic rate at a variety of concentrations (Carroll et al, Segraves et al). A purified preparation of human 15hLO-1 was supplied by Professor Ted Holman, University of California, Santa Cruz. This assay is includes some confirmation and follow-up compounds for related primary screening assay AID 887. The follow-up compounds focus on analogues of current lead 15hLO-1 inhibitor series.
For control experiments, 2 mL of substrate buffer (7 uM arachidonic acid / 25 mM HEPES / 0.01% (v/v) Triton X-100, pH 7.5) was aliquoted in a cuvette with a magnetic stir bar. After equilibrium was ensured, an aliquot of inhibitor solvent was added (DMSO or MeOH), and equilibrium was once again assured. The reaction was started by adding enzyme to the cuvette and the reaction was followed until completed. The inhibition experiments were performed as above, except the actual inhibitory compound was added instead of vehicle. To achieve an IC50, typically 5 concentrations of the inhibitor were studied. If the inhibitor concentration was constant, then five different reaction volumes were used. Step \ Parameter \ Value \ Description 1; UV-Vis; 234 nm; Equilibration 2; Reagent; 2 mL; Substrate buffer 3; UV-Vis; 234 nm; Equilibration 4; Reagent; varies; Compound 5; UV-Vis; 234 nm; Equilibration 6; Reagent; 50-200 nM; Enzyme 15hLO-1 7; UV-Vis; 234 nm; Enzymatic reaction Step \ Notes 1. Blank cuvette to air. 2. 7 uM AA, 25 mM HEPES, 0.01% Triton X-100, pH 7.5. 3. No change in absorbance ensured. 4. Compound vehicle or compound in various concentrations depending on potency. 5. No change in absorbance ensured. 6. Enzyme concentration to achieve reaction rate between 0.02 and 0.04 AU/s. 7. Enzymatic reaction visualized until completion.
Consider `C=CCNc1nnc(-c2cccc3ccccc23)o1`, for which the Potency is 1000 nM (active). Then `CC(C)Nc1oc(-c2cccc3ccccc23)nc1C#N`, with 190 nM (active); and `O=C(OCC#CCNc1nnc(-c2cccc3ccccc23)o1)c1cccs1`, with 1000 nM (active). Then `O=C(OCC#CCSc1nnc(-c2cccc3ccccc23)o1)c1ccc(Br)cc1`, with 16 nM (active); and `O=C(OCC#CCSc1nnc(-c2cccc3ccccc23)o1)c1ccc(Cl)cc1`, with 18 nM (active). Then `O=C(OCC#CCSc1nnc(-c2cccc3ccccc23)s1)c1cccs1`, with 25000 nM (active); and `COc1ccc(C(=O)OCC#CCSc2nnc(-c3cccc4ccccc34)o2)cc1`, with 22 nM (active). As to `OCC#CCSc1nnc(-c2cccc3ccccc23)o1`, the Potency was 1000 nM (active). Then `O=C(NCC#CCSc1nnc(-c2cccc3ccccc23)o1)c1cccs1`, with 1000 nM (active); and `N#Cc1nc(-c2cccc3ccccc23)oc1NCC#CCOC(=O)c1cccs1`, with 25000 nM (active); and `O=C(OCC#CCSc1nnc(-c2cccc3ccccc23)o1)c1cnc[nH]1`, with 1000 nM (active).

These data come from PubChem BioAssay AID2155 (National Center for Advancing Translational Sciences (NCATS), 2009).
